Source: PubChem BioAssay AID504883 (The Scripps Research Institute Molecular Screening Center, 2011)
Active and inactive are the calls of the source.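 The calls were made as follows: active = EC50 at or below 10 µM; inactive = EC50 above 10 µM.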

experiment: fluorescence polarization artefacts without PKA proteins – biochemical, 1536-well HTS, artefact control for PKA-R1A complex activator project, dose response (AID 504883); details: Cy5-IP20 peptide alone, fluorescence polarization artifact counterscreen

SMILES	EC50
CCCC(=O)Nc1ncnc2c1ncn2[C@@H]1O[C@@H]2OP(=O)(O)OC[C@H]2[C@H]1OC(=O)CCC	> 114 µM (inactive)
Nc1nc2c(nc(Br)n2[C@@H]2O[C@@H]3COP(=O)(O)O[C@H]3[C@H]2O)c(=O)[nH]1	> 114 µM (inactive)
Nc1ncnc2c1nc(Sc1ccc(Cl)cc1)n2[C@@H]1O[C@@H]2COP(=O)(O)O[C@H]2[C@H]1O	> 114 µM (inactive)
CCOP1(=O)OCC2OC(n3cnc4c(N)ncnc43)C(O)C2O1 (stereo unspecified)	> 114 µM (inactive)
CCCC(=O)Nc1ncnc2c1ncn2[C@@H]1O[C@@H]2COP(=O)(O)O[C@H]2[C@H]1OC(=O)CCC	> 114 µM (inactive)
Nc1ncnc2c1nc(Br)n2[C@@H]1O[C@@H]2COP(=O)(O)O[C@H]2[C@H]1O	> 114 µM (inactive)
